Laboratory results: PubChem BioAssay AID1794808 (University of Kansas High Throughput Screening Laboratory, 2022)
Where “and” joins values, the source holds several entries; their conditions need not be identical. Equal values may be shown once. About 520 (0.25%) of roughly 210,000 compounds were called active. Cut-off read from the data, not from the text of the source: active = inhibition above about 50%; inactive = the rest. The sample as a whole holds a higher share of actives than the screen did. Some compounds were tested as several samples or in several runs, with calls that do not always agree.

The compounds below were run on Plasmodium falciparum apicoplast DNA polymerase (apPOL) (assay: Pf-apPOL inhibitors, biochemical, fluorescence (AID 1794808)). Settings: Recombinant Pf-apPOL, molecular beacon fluorescence, 1.5 h; at 10 µM; stronger effect = higher value.

Compound	inhibition
O=C(c1ccoc1)N1CCCCC1CCN1CCOCC1 (centres undefined)	-2% (inactive)
COc1ccc(CCNC(=O)C2CC(=O)N(c3ccc(F)c(Cl)c3)C2)cc1OC (centres undefined)	4.9% (inactive)
Cc1ccc(C2CC(c3ccccc3)Nc3nnnn32)cc1 (centres undefined)	-7% (inactive)
Cc1ccc2c(c1)N(Cc1nc(-c3ccc(C)c(C)c3)no1)C(=O)CO2	-2.1% (inactive)
Cc1ccsc1/C=C(\C(=O)NCc1cccnc1)S(=O)(=O)c1ccccc1	2.5% (inactive)
O=C(C1CC1)N1CCC(COCc2ccccc2)CC1	-12.6% (inactive)
Cc1nccn1Cc1nc(-c2ccc(F)c(Br)c2)no1	-2.5% (inactive)
Cc1cccc(NC(=O)CSc2nccn2C)c1C	-4.4% (inactive)
Cc1ccc(S(=O)(=O)NC(=O)NCCSCc2ccco2)cc1	25.5% (inactive) and 3.2% (inactive)
O=C(Nc1ccncc1)c1ccc([N+](=O)[O-])cc1Cl	0.3% (inactive)
O=C(c1cccc(-n2cnnn2)c1)N1CCN(c2ccc(-c3cccs3)nn2)CC1	-10.3% (inactive)
Cc1cc(C)cc(-c2nc(-c3ccc4c(c3)oc(=O)n4C)no2)c1	0.7% (inactive)
O=C(Cn1nnc2ccccc21)NCCSCc1ccco1	9.1% (inactive)
O=C(NCC1CN(c2ccc3c(c2)OCO3)C(=O)O1)c1ccco1 (centres undefined)	-9.6% (inactive)
Cc1nc(C(=O)NCc2ccc(C(F)(F)F)cc2)c(C)o1	-4.9% (inactive)
COc1ccc(CCNC(=O)CSc2ccc(-n3cccn3)nn2)cc1OC	-3.3% (inactive)
CC(C)CNS(=O)(=O)c1ccc2nc(NC(=O)c3ccco3)sc2c1	45.1% (inactive)
CCCOc1ccc(S(=O)(=O)NCC2CCN(S(=O)(=O)C3CC3)CC2)cc1C	-5.5% (inactive)
CCn1c(-c2cc(NC(=O)c3ccncc3)n[nH]2)cc2ccccc21	-0.8% (inactive)
COc1ccc2nc(SCC(=O)NCc3cccs3)[nH]c2c1	-5.8% (inactive)
CC(C)(C)C(=O)Oc1ccc(C=Cc2ccccn2)cc1	-22% (inactive)
O=C(Nc1cc(F)c2nc(N3CCCC3)ccc2c1)c1cccc(F)c1	0.1% (inactive)
O=[N+]([O-])c1ccc(C2SCCN2S(=O)(=O)c2ccccc2)cc1 (centres undefined)	-2.9% (inactive)
COc1ccc(-c2c3c(=O)n(C)c(=O)n(C)c3cn2-c2ccc(Br)cc2)cc1	73.4% (active)

Compound	inhibition
O=C(CCCc1ccccc1)Nc1cccc(Cl)c1	-10.9% (inactive)
CCn1ccc(C(=O)N2CCCC2c2cccc(F)c2)n1 (centres undefined)	-3.5% (inactive)
Cc1nc(N2CCC(C(N)=O)CC2)nc(NCc2ccco2)c1[N+](=O)[O-]	-9.6% (inactive)
CC1CCCCC1NS(=O)(=O)c1cc(C(=O)Nc2ccc(F)c(F)c2)ccc1F (centres undefined)	37.3% (inactive)
O=C(NCCC1=CCCCC1)C(=O)NCC(c1ccc2c(c1)OCO2)N1CCOCC1 (centres undefined)	-1.8% (inactive)
O=C(NC1CCCC1)c1ccc(-n2nc(N3CCCC3)ccc2=O)cc1	4.7% (inactive)
CCn1cc(C2=CCN(S(=O)(=O)c3cccc(C)c3)CC2)c2cccnc21	-11% (inactive)
N#CC(C#N)=C1SCN(c2cccc(Cl)c2)CS1	66.2% (active)
O=c1c(O)c(Br)ccc2c(Br)c(O)c(O)c(O)c12	99.5% (active)
CC1(C(=O)O)NC(c2cc(Cl)ccc2O)C2C(=O)N(c3ccc(Cl)cc3)C(=O)C21 (centres undefined)	-9.1% (inactive)
Cc1ccccc1-n1nc2c(c1NC(=O)c1c(F)cccc1Cl)CS(=O)(=O)C2	-3.3% (inactive)
O=C(CCc1ccccc1)NCC1COC2(CCCCC2)O1 (centres undefined)	90.3% (active)
O=C1CCCC2=C1C(c1ccccn1)C1=C(CCCC1=O)O2	-0.8% (inactive)
O=[N+]([O-])c1ccc(-c2noc(COc3ccc(Cl)cc3Cl)n2)cc1	1.6% (inactive)
CCN1CCCC1CNC(=O)c1cn(C)c(=O)c2cc(OC)c(OC)cc12 (centres undefined)	4.5% (inactive)
CCc1ccc(NC(=O)CCS(=O)(=O)c2ccc(Br)s2)cc1	-6.3% (inactive)
CCN(Cc1cc(-c2ccc(C)cc2C)on1)C(=O)c1cccs1	3.3% (inactive)
CN1CCN(C(=O)C2CCC(=O)N2Cc2ccccc2Cl)CC1 (centres undefined)	-11.4% (inactive)
O=C(NC1CC1)c1cccc(OCC2CCCN(C(=O)C3CCCCC3)C2)c1 (centres undefined)	-3.3% (inactive)
CC(C)(C)C(O)CCNC(=O)C(=O)NCc1ccccc1 (centres undefined)	-5.8% (inactive)
Cc1nc(C(C)C)nc2c1CCC(=O)N2CCCN1CCOCC1	4% (inactive)
Cc1ccc(-n2cc(C(=O)N3CCCCC3)nn2)cc1C	-2.2% (inactive)
O=C(Nc1ccccc1[N+](=O)[O-])c1[nH]ncc1[N+](=O)[O-]	-24.6% (inactive)
COc1ccc(-c2cn3c4c(=O)n(C)c(=O)n(C)c4nc3n2CCO)cc1	-0.7% (inactive)

Compound	inhibition
O=C(CS(=O)(=O)CC(=O)c1ccccc1)c1ccccc1	-2.4% (inactive)
O=C(Nc1nnc(CSCc2ccccc2)s1)c1ccc(F)cc1	-1.1% (inactive)
CCc1ccc(OCC(=O)Nc2cc(OC)c(Cl)cc2OC)cc1	-9.2% (inactive)
O=C(C1CCCN(c2nnc3ccc(Cl)cn23)C1)N1CCN(C2CCCCC2)CC1 (centres undefined)	-2.9% (inactive)
Cc1nc2c(ccc3nc(NC(=O)NCc4cccs4)sc32)s1	-4.8% (inactive)
Cc1ccc(-c2ccc(C)cc2N)c(N)c1	5.9% (inactive)
CN(C)c1ccc(/C=C(\C#N)c2ccc([N+](=O)[O-])cc2)cc1Br	-5.5% (inactive)
O=C(c1ccccc1)c1ccc(OCCNC(=O)c2ccccc2Br)cc1	-3.3% (inactive)
Cc1cc(C)n(-c2ccc(C(=O)NC3CCCC3)cn2)n1	2% (inactive)
COc1ccc(NC(=O)CSc2nc3c(cnn3-c3ccc(C)cc3)c(=O)[nH]2)c(OC)c1	3.2% (inactive)
COc1ccc2nc(SC)[nH]c2c1	-6.5% (inactive)
CCC1CCCCN1C(=O)CSc1nc2c(c(=O)n1C)SC(C)C2 (centres undefined)	-6.3% (inactive)
CCn1c(C2CCN(S(=O)(=O)c3cc(OC)ccc3OC)C2)nc2cccnc21 (centres undefined)	-5.5% (inactive)
O=C(c1cc(F)cc(F)c1)N1CCC(c2cnn(-c3cccc(F)c3)c2)CC1	-5.6% (inactive)
O=C(CCCC1=NS(=O)(=O)c2ccccc2N1)Nc1cccc(C(=O)O)c1	-7.1% (inactive)
CCc1c(C)c2ccc(OCC(C)C)cc2oc1=O	-2.3% (inactive)
O=C(CSc1ccc(C(F)(F)F)cc1[N+](=O)[O-])NCCOc1ccccc1	57.6% (active)
O=C(Nc1ccc(Cl)cc1)NC1(C(F)(F)F)Oc2ccccc2O1	1.5% (inactive)
COc1ccc(NCN2C(=O)c3cc(Cl)c(Cl)cc3C2=O)cc1	7.8% (inactive)
CCN1C2=C(C(=O)CC(C)(C)C2)C(c2cc(Cl)c(O)c(OC)c2)C2=C1CC(C)(C)CC2=O	6.7% (inactive)
O=C(NCCc1ccccc1)C1CCN(S(=O)(=O)c2ccc(Br)cc2)CC1	98.3% (active)
O=C(c1ccc([N+](=O)[O-])cc1)N1CCN(c2cccc(Cl)c2)CC1	-2.7% (inactive)
Cc1cc(C)c(S(=O)(=O)N2CCC(c3noc(-c4ccc(F)cc4)n3)CC2)c(C)c1	-5.5% (inactive)
CC(=O)N1CCc2sc(S(=O)(=O)N3CCN(c4ccccc4F)CC3)cc2C1	-5.6% (inactive)

Compound	inhibition
CCN(CC)CCCNC(=O)C1CCN(S(=O)(=O)N2CCC3(CC2)OCCO3)CC1	-18.9% (inactive)
CC(C=CC=C(C)C(=O)OC1OC(COC2OC(CO)C(O)C(O)C2O)C(O)C(O)C1O)=CC=CC=C(C)C=CC=C(C)C(=O)OC1OC(COC2OC(CO)C(O)C(O)C2O)C(O)C(O)C1O (centres undefined)	-1.1% (inactive)
COc1ccc(C(C)=C2SC(=S)N(CCC(=O)O)C2=O)cc1	3.2% (inactive)
COc1ccc(/C=C2\N=C(c3cc(OC)c(OC)c(OC)c3)OC2=O)cc1	-0.6% (inactive)
NC(COc1ccc(Cl)cc1)=NOC(=O)c1ccsc1	-6.2% (inactive)
c1ccc2[nH]c(CSc3nc4ccccc4[nH]3)nc2c1	86% (active) and -1.3% (inactive)
COc1cccc2sc(=NC(=O)c3cccc(F)c3)n(C)c12	2.7% (inactive)
O=C(NCCCNc1ccc([N+](=O)[O-])cc1Cl)c1ccccc1Br	4.9% (inactive)
Cc1nc(-c2ccccc2)sc1C(=O)ON=C(N)c1ccc([N+](=O)[O-])o1	11.5% (inactive)
COc1ccc2nc(SCC(=O)c3ccc(Cl)c(Cl)c3)[nH]c2c1	79.6% (active)
O=C(CSc1nnc(SCC(=O)NCCSCc2ccco2)s1)NCCSCc1ccco1	91.9% (active)
COc1cccc(-c2cc3n(n2)CCCN(C(=O)Cc2ccsc2)C3)c1	-7.6% (inactive)
Cc1cccc(N2CCN(C(=O)c3ccc(F)cc3)C(C)C2=O)c1 (centres undefined)	0.4% (inactive)
COc1ccc(C(=O)N2CCN(c3nc(C(C)C)c4c(c3C#N)CC(C)(C)OC4)CC2)cc1	-3.4% (inactive)
COc1ccc(CCNC(=O)C2c3ccccc3C(=O)N2Cc2ccc(C)cc2)cc1OC (centres undefined)	-9.1% (inactive)
Cc1cc(C)nc(NC(=O)c2ccc([N+](=O)[O-])cc2Cl)c1	5.5% (inactive)
COC(=O)Nc1nc(CC(=O)NCc2ccco2)cs1	-1.8% (inactive)
CC(C)CC1=NN(C(=O)c2cccc(Cl)c2)C(O)(C(F)(F)F)C1 (centres undefined)	2% (inactive)
CCS(=O)(=O)Oc1ccccc1-c1nc2cc(Cl)ccc2o1	-3.6% (inactive)
CC(C)c1cccc(N2C=C(C#N)S(=O)(=O)c3c(F)cccc32)c1	-0.6% (inactive)
CC1=C(C(=O)Nc2ccc(Cl)cc2)C(c2ccc(Cl)cc2Cl)n2ncnc2N1 (centres undefined)	6% (inactive)
Cc1cccc(S(=O)(=O)N2CCSC2c2ccccc2)c1 (centres undefined)	95.2% (active)
